Compound activity (PubChem)
BAZ2B block – qHTS Assay for Inhibitors of BAZ2B. AID 504333, 2011. Potency, µM (top dose mostly 114 µM), for inactives: at the highest dose activity change, negative = inhibition, most hits filed as inhibitors. 4.4% of 360,000 active. Bromodomain adjacent to zinc finger domain protein 2B (Homo sapiens), Q9UIF8. AlphaScreen BAZ2B-H3K14Ac peptide displacement; also: % is scaled to controls: 0 for no effect and ±100 for the full control effect; nearly all actives have a fitted effect of over 60% in size
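Inhibition is scored as reduced AlphaScreen emission. The BAZ2B/b-H3(5-23)K14Ac complex (50 nM each) in PBS pH 7.4, 0.01% Tween-20 meets compound (up to 110 uM) for 30 min at RT before bead addition.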
HP1b chromo inh – HTS for Inhibitors of HP1-beta Chromodomain Interactions with Methylated Histone Tails. AID 540317, 2011. 0.56% of 390,000 active. Potency, µM (top dose mostly 114 µM), inactives show at the highest dose activity change, negative = inhibition, actives largely listed as inhibitors. Chromobox protein homolog 1 (Homo sapiens), P83916. AlphaScreen HP1-beta / biotin-H3K9me3 peptide binding; also: nearly all actives have a fitted effect of over 70% in size
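Compound inhibition of the preformed complex between 50 nM HP1-beta and 50 nM biotinylated H3K9me3 peptide was read by AlphaScreen. Buffer was PBS pH 7.4 with 0.01% Tween-20. Incubations ran 30 min at room temperature, with 10 ug/mL donor/acceptor beads.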
G9a inh – qHTS Assay for Inhibitors of Histone Lysine Methyltransferase G9a; G9a H3K9 monomethylation, AlphaScreen, 2 h; Potency, µM (titrated, usually from 102 µM), without a hit: at the top dose activity, negative = inhibition, usual class: inhibitors; 8.8% of 350,000 active; AID 504332, 2011; Histone-lysine N-methyltransferase EHMT2 (Homo sapiens), Q96KQ7; also: % is scaled to controls: 0 for no effect and ±100 for the full control effect; nearly all actives have a fitted effect of over 75% in size
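G9a (20 nM) was preincubated 15 min with compound, then reacted 2 h at room temperature with 500 nM biotin-H3K9 peptide and 20 µM SAM. Monomethyl-H3K9 detected by AlphaScreen using anti-H3K9me1 antibody.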
JMJD2A Tudor – qHTS Assay for Inhibitors of JMJD2A-Tudor Domain | Lysine-specific demethylase 4A (Homo sapiens), O75164 | AlphaScreen JMJD2A-Tudor / H3K4me3 peptide binding | Potency, µM (titrated, usually from 114 µM), without a hit: top-dose activity change, negative = inhibition, hits mostly inhibitors | 4.4% of 390,000 active | AID 504339, 2011; also: % is scaled to controls: 0 for no effect and ±100 for the full control effect; nearly all actives have a fitted effect of over 50% in size
L3MBTL1 block – qHTS Assay for the Inhibitors of L3MBTL1; 0.66% of 230,000 active; Lethal(3)malignant brain tumor-like protein 1 (Homo sapiens), Q9Y468; AlphaScreen L3MBTL1–H3K9me1 peptide binding; Potency, µM (highest dose often 57.1 µM), for the others: at the top dose activity, negative = inhibition, actives largely listed as inhibitors; also: % is scaled to controls: 0 for no effect and ±100 for the full control effect; nearly all actives have a fitted effect of over 60% in size
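AlphaScreen assay: L3MBTL1 (50 nM final) was preincubated 30 min at room temperature with biotinylated H3(1-15)K9me1 peptide (75 nM final), then 30 min with library compounds; streptavidin donor and nickel chelate acceptor beads (10 ug/mL final) added, 30 min dark.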
Active calls of the source: *; ! = a repeat was not active; [ ] = remark or other dose. The list is not random: actives were taken first. Their share in the collection is about 11%. Calls follow the shape of the dose curve; as a rule, active = well fitted inhibition curve with a large enough effect; inconclusive = small, poorly fitted or top-dose-only effect; inactive = no such curve, though single readings can be large or run the other way. Potency is read from the fitted curve at half-maximal effect.

O=[N+]([O-])/C=C/c1ccc2c(c1)OCO2 was read as G9a inh 2.12µM*.
For O=C1C=CC(=O)C(Cl)=C1 the results were G9a inh 0.708µM*.
`O=[N+]([O-])c1ccc(Cl)c([N+](=O)[O-])c1` gave BAZ2B block -33.6%, HP1b chromo inh 1.8%, G9a inh -33.9%[59 µM], JMJD2A Tudor inconclusive and L3MBTL1 block -7.7%.
Screening Clc1ccc(COC(Cn2ccnc2)c2ccc(Cl)cc2Cl)cc1 (stereo not given) returned BAZ2B block 25.1µM*, HP1b chromo inh -20.2%, G9a inh -28.1%[2.33 µM], JMJD2A Tudor inconclusive and L3MBTL1 block -11.7%.
For COc1ccc(NC(=O)CCS(=O)(=O)c2ccc3c(c2)oc(=O)n3C)cc1OC the results were BAZ2B block -5.8%, HP1b chromo inh 32.1%, G9a inh 28.6% and JMJD2A Tudor -7.2%.
For O=[N+]([O-])c1ccc(O)c([N+](=O)[O-])c1 the results were HP1b chromo inh 17.6%, G9a inh -49.0%[2.33 µM] and JMJD2A Tudor inconclusive.
Screening COc1ccc(Cc2nccc3cc(OC)c(OC)cc23)cc1OC returned BAZ2B block inconclusive, HP1b chromo inh -4.2%, G9a inh 5.62µM*!, JMJD2A Tudor -19.4% and L3MBTL1 block -18.1%.
For O=C(c1ccncc1)N1CCC2(CC1)CN(Cc1ccccc1)C2 the results were G9a inh 0.4%[12.7 µM].
CN(C)c1c([N+](=O)[O-])cc(N2C(=O)C=CC2=O)cc1[N+](=O)[O-] was read as HP1b chromo inh 14.1µM* and JMJD2A Tudor 8.91µM*.
For CCc1ccc(N2C(=O)NC(=O)/C(=C/c3ccsc3)C2=O)cc1 the results were BAZ2B block 2.2% and G9a inh 39.8µM*.
CC(=NCCN1CCCCC1)c1c(O)n(Cc2ccccc2)c(=O)[nH]c1=O was read as BAZ2B block 5.5%, HP1b chromo inh 39.1%, G9a inh 39.8µM*, JMJD2A Tudor -4.5% and L3MBTL1 block -3.4%.
For Cn1c(-c2ccccc2)c(P(=S)(c2ccccc2)c2ccccc2)c2ccccc21 the results were JMJD2A Tudor -15.0%.
Screening C[C@@H]1O[C@@H](O[C@H]2C[C@@H](O)[C@@]3(CO)[C@H]4[C@H](O)C[C@]5(C)[C@@H](C6=CC(=O)OC6)CC[C@]5(O)[C@H]4CC[C@@]3(O)C2)[C@@H](O)[C@H](O)[C@H]1O returned G9a inh 20.9%[59 µM].
Cn1c(O)c(/C=N/NC(=O)c2ccncc2)c(=O)n(C)c1=S was read as BAZ2B block inconclusive, HP1b chromo inh 39.7%, G9a inh 27.8%[12.7 µM] and JMJD2A Tudor inconclusive.
`CNC(C)[C@@H](O)c1ccc(O)cc1` (stereo not given in full) gave G9a inh -10.1%[12.7 µM].
For C[C@]12CC[C@H](O)C[C@H]1CCC1C2CC[C@]2(C)[C@@H](c3ccc(=O)oc3)C[C@H]3O[C@]132 (stereo not given in full) the results were G9a inh -33.7%[12.7 µM].
Screening COc1ccc(C2SCC(=O)Nc3c2c(=O)[nH]n3C2CCCCCC2)cc1 (stereo not given) returned BAZ2B block 14.2%, HP1b chromo inh 26.4%, G9a inh 70.8µM*, JMJD2A Tudor -15.3% and L3MBTL1 block -7.7%.
Screening C=CCn1c(O)c(C(CC)=NCCN2CCOCC2)c(=O)[nH]c1=O returned BAZ2B block inconclusive, HP1b chromo inh 79.2%, G9a inh 39.8µM*, JMJD2A Tudor -31.5% and L3MBTL1 block 0.6%.
`CCC(=NCCN1CCOCC1)c1c(O)n(C2CCCCC2)c(=O)[nH]c1=O` gave BAZ2B block -5.5%, HP1b chromo inh 38.1%, G9a inh 35.5µM*, JMJD2A Tudor 1.7% and L3MBTL1 block 5.8%.
Screening CN1C(=O)N(C)C(=O)C2(Cc3cc(NC(=O)c4ccccc4Cl)ccc3N3CCCC32)C1=O (stereo not given) returned BAZ2B block -11.1%, HP1b chromo inh 40.8% and JMJD2A Tudor inconclusive.
`O=C(O)Cn1cc(/C=C2\C(=O)NC(=O)N(c3ccc(Cl)cc3)C2=O)c2ccccc21` gave BAZ2B block inconclusive, HP1b chromo inh 29.2%, G9a inh inconclusive and JMJD2A Tudor -20.4%.
For CCN1CCN(Cc2cc(Br)ccc2O)CC1 the results were BAZ2B block inconclusive, HP1b chromo inh 11.4%, G9a inh inconclusive and JMJD2A Tudor -7.4%.
`CSc1ncc(/C=C2/C(=O)NC(=O)N(C)C2=O)cn1` gave BAZ2B block -28.1%, HP1b chromo inh -18.6%, JMJD2A Tudor -9.0% and L3MBTL1 block -0.8%.
For O=C(O)[C@H]1[C@H]2CN[C@H](C(=O)O)[C@H]21 the results were G9a inh 7.7%[59 µM].
`O=C(O)CCC(=O)NCCC1=c2ccccc2=N/C1=C\c1c(O)n(Cc2ccc(F)cc2)c(=S)[nH]c1=O` gave BAZ2B block 31.6µM*, HP1b chromo inh 31.6µM*, JMJD2A Tudor 31.6µM* and L3MBTL1 block -21.0%.
Screening Cc1cc(C=C2C(=O)NC(=S)NC2=O)c(C)n1C1CCCC1 returned BAZ2B block 79.4µM*, HP1b chromo inh 25.2%, G9a inh 44.7µM*, JMJD2A Tudor -23.1% and L3MBTL1 block -20.3%.
Screening CN(C)c1ccc(/C=C/[N+](=O)[O-])cc1 returned BAZ2B block -6.3%, HP1b chromo inh 2.5%[57 µM], G9a inh 70.8µM*, JMJD2A Tudor -4.1% and L3MBTL1 block -4.0%.
`COc1ccc(OCc2n[nH]c(=S)n2Cc2ccco2)cc1` gave BAZ2B block inconclusive, HP1b chromo inh inconclusive, G9a inh 2.82µM* and JMJD2A Tudor inconclusive.
Screening COc1ccc2c(c1)NP(=S)(c1ccccc1)N2C (stereo not given) returned HP1b chromo inh 35.5µM* and JMJD2A Tudor 50.1µM*.
Cc1ccc(N2C(=O)NC(=O)/C(=C\c3cc(C)n(-c4ccc(C(=O)O)cc4)c3C)C2=O)cc1 was read as BAZ2B block -32.6%, HP1b chromo inh 20.9%, G9a inh inconclusive and JMJD2A Tudor -24.2%.
